Experimental data as given in the supplement of paper PMC10849652.
About 7,900 targets were measured; listed, in parts, are those with a hit and a random draw of the rest. About 0.6% of all pairs of compound and target were hits. Values without a mark were called inactive.

How the values were obtained:
Assay in all cases: log2 fold change, soluble protein after heating vs DMSO (PISA); higher = thermal stabilisation; K562 cells, 10 uM, 30 min; active = over 0.2 and 3.5 SD of the protein, either way, in both replicates (recomputed)
[1] = compound: COC1=CC=C(C=C1)CN2C=CC3=C2C=C(C=C3)C(=O)NO
Procedure, shortened: (§1)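 Values are thermal stability changes relative to control samples and are taken from duplicates. They are stated as log2 fold changes. Before quantification by TMTpro 16plex LC-MS/MS with equalised channel sums, K562 cells at 2×10^6 cells/mL were treated with 10 μM compound for 30 min, heated in aliquots for 3 min across 48°C-58°C, pooled, extracted in PBS with 0.5% NP-40 at 4°C, and centrifuged at 21,000xg for 90 min to give the soluble supernatant.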

filanesib = compound: CON(C)C(=O)N1N=C(c2cc(F)ccc2F)S[C@@]1(CCCN)c1ccccc1 [filanesib]
Procedure, shortened: as §1

zotarolimus = compound: CO[C@H]1C[C@@H]2CC[C@@H](C)[C@@](O)(O2)C(=O)C(=O)N2CCCC[C@H]2C(=O)O[C@H]([C@H](C)C[C@@H]2CC[C@H](n3cnnn3)[C@H](OC)C2)CC(=O)[C@H](C)/C=C(\C)[C@@H](O)[C@@H](OC)C(=O)[C@H](C)C[C@H](C)/C=C/C=C/C=C/1C [zotarolimus]
Procedure, shortened: as §1

idasanutlin = compound: COc1cc(C(=O)O)ccc1NC(=O)[C@@H]1N[C@@H](CC(C)(C)C)[C@](C#N)(c2ccc(Cl)cc2F)[C@H]1c1cccc(Cl)c1F [idasanutlin]
Procedure, shortened: as §1

alisertib = compound: COc1cc(Nc2ncc3c(n2)-c2ccc(Cl)cc2C(c2c(F)cccc2OC)=NC3)ccc1C(=O)O [alisertib]
Procedure, shortened: as §1

[2] = compound: COc1cc2nc(-c3cc(F)ccc3O)nc(N[C@@H]3CNC[C@H]3C(C)(C)O)c2cc1OC
Procedure, shortened: as §1

gefitinib = compound: COc1cc2ncnc(Nc3ccc(F)c(Cl)c3)c2cc1OCCCN1CCOCC1 [gefitinib]
Procedure, shortened: as §1

[3] = compound: COc1cccc2cc(-c3nc([C@H]4CC[C@H](C(=O)O)CC4)n4ncnc(N)c34)[nH]c12
Procedure, shortened: as §1

lapatinib = compound: CS(=O)(=O)CCNCc1ccc(-c2ccc3ncnc(Nc4ccc(OCc5cccc(F)c5)c(Cl)c4)c3c2)o1 [lapatinib]
Procedure, shortened: as §1

pictilisib = compound: CS(=O)(=O)N1CCN(Cc2cc3nc(-c4cccc5[nH]ncc45)nc(N4CCOCC4)c3s2)CC1 [pictilisib]
Procedure, shortened: as §1

Sequence of UniProt Q9NZN8 (Q9NZN8 whole entry, looked up): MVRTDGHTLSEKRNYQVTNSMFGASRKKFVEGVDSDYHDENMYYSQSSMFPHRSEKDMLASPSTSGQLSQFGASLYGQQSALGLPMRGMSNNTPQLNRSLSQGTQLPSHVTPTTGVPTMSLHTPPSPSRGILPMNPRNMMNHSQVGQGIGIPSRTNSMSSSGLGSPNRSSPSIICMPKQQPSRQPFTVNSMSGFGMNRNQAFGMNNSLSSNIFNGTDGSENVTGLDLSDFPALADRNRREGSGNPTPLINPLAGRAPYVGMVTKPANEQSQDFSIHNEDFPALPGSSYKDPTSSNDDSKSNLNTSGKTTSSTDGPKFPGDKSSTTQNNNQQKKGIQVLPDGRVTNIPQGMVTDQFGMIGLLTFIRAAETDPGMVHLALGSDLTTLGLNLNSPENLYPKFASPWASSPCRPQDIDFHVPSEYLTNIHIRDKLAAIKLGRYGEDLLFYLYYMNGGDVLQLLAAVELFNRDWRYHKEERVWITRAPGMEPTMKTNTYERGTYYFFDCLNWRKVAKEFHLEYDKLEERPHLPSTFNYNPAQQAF
Sequence of UniProt P14854 (P14854 whole entry, looked up): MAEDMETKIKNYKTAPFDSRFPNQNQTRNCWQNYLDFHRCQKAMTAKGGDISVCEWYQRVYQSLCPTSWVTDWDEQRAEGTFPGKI
Sequence of UniProt Q9HAW4 (Q9HAW4 whole entry, looked up): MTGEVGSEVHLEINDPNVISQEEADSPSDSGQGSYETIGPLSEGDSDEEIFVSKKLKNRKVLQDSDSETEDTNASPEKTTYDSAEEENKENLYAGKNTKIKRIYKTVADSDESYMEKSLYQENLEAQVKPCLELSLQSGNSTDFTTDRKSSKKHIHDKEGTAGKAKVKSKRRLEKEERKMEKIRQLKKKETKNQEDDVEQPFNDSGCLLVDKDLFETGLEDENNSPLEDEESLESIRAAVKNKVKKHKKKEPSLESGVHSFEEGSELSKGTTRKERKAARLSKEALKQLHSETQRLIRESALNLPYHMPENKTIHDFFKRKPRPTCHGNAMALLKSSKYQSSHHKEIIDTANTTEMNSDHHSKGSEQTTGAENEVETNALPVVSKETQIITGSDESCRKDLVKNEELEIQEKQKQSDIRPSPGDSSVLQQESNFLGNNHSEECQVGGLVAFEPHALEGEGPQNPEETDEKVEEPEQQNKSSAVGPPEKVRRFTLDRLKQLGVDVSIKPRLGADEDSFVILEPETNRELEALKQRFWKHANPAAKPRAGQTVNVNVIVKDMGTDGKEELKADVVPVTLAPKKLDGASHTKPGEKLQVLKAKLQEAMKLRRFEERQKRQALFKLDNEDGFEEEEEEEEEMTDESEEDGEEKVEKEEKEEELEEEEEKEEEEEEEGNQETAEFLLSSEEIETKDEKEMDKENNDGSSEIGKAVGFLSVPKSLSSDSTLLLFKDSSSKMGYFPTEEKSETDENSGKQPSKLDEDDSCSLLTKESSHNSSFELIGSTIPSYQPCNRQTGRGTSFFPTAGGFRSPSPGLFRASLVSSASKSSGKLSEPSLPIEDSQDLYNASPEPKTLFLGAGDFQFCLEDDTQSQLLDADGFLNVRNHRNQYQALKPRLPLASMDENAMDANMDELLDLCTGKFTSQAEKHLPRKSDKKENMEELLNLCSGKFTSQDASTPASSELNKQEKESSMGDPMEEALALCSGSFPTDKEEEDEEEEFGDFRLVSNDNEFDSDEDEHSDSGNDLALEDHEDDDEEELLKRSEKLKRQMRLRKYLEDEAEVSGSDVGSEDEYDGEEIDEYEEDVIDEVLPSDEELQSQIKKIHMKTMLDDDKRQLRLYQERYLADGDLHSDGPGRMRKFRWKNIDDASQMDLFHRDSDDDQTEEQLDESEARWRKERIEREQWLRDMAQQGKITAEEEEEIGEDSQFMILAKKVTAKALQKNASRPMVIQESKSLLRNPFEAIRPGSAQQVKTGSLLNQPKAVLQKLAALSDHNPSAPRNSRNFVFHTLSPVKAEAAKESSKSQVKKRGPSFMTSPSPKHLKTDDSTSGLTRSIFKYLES
Sequence of UniProt O75122 (O75122 whole entry, looked up): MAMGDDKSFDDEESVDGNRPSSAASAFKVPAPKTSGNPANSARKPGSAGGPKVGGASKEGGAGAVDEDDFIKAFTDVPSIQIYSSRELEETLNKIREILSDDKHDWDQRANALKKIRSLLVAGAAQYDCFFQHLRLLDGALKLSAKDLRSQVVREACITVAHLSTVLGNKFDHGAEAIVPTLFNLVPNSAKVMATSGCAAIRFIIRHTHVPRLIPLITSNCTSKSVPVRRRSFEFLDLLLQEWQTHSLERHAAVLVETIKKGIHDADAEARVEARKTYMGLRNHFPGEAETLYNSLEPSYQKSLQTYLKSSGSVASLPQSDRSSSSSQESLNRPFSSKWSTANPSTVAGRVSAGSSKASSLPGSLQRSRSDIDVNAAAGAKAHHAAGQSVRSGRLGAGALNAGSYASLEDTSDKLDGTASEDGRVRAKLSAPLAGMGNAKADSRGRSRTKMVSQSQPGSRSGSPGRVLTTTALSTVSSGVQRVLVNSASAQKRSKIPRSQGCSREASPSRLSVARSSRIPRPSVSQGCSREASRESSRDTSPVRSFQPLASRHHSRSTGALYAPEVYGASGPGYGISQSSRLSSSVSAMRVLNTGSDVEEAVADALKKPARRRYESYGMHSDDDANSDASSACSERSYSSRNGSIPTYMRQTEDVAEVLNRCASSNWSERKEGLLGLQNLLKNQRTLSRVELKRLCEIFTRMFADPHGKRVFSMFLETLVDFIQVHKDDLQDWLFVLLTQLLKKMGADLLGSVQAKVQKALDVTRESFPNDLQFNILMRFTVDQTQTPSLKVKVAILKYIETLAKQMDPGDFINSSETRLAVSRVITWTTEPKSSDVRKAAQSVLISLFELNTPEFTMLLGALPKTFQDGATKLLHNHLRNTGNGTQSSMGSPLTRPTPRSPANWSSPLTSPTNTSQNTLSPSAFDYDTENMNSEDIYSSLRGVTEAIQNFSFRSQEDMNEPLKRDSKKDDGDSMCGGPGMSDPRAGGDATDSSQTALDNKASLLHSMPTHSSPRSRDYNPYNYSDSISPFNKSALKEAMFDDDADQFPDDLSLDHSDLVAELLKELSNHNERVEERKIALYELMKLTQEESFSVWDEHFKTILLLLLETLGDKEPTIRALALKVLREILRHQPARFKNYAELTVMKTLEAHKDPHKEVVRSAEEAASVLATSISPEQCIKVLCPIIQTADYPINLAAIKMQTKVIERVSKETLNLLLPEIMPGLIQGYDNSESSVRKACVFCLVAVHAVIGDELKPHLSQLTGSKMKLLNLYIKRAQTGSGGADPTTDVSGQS
Sequence of UniProt P11802 (P11802 whole entry, looked up): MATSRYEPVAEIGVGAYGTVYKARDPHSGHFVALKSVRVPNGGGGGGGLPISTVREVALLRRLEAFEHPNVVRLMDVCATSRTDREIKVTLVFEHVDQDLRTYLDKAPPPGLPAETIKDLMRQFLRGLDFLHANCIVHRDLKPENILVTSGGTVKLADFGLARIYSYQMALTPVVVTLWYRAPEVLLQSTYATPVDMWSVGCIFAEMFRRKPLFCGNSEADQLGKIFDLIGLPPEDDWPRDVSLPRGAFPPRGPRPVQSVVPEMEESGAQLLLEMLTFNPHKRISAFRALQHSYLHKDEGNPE
Sequence of UniProt Q6NZI2 (Q6NZI2 whole entry, looked up): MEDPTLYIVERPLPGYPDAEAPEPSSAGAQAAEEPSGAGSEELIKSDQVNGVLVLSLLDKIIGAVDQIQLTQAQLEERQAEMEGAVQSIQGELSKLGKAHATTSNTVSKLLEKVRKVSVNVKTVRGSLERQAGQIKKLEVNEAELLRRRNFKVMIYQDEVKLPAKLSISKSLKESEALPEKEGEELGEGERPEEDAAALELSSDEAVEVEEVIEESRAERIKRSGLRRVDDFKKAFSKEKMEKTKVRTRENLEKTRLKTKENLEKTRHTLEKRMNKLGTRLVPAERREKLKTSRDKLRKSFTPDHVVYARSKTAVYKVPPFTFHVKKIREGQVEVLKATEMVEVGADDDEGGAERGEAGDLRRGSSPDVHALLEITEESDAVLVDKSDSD
Sequence of UniProt Q9NRR8 (Q9NRR8 whole entry, looked up): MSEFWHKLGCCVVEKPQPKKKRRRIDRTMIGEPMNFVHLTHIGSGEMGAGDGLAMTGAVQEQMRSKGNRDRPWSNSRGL
Sequence of UniProt Q96JB5 (Q96JB5 whole entry, looked up): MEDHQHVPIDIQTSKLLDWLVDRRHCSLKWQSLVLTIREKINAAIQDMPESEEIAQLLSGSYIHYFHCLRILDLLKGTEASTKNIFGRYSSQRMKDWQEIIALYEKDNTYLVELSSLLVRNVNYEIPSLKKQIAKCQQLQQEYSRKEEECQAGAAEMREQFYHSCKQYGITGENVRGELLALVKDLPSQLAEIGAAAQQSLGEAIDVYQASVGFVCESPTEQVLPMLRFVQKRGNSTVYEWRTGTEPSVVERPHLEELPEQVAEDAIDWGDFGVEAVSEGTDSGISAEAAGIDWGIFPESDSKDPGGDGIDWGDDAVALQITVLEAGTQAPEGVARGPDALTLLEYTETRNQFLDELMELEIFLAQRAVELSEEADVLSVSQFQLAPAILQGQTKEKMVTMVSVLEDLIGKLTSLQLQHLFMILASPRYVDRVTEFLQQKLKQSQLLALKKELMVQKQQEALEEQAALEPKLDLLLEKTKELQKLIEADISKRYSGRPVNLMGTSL
Sequence of UniProt P10606 (P10606 whole entry, looked up): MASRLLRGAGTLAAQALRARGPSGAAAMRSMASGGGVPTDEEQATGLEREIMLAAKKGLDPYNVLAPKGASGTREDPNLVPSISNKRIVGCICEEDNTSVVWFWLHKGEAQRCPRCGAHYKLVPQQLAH
Sequence of UniProt P09497 (P09497 whole entry, looked up): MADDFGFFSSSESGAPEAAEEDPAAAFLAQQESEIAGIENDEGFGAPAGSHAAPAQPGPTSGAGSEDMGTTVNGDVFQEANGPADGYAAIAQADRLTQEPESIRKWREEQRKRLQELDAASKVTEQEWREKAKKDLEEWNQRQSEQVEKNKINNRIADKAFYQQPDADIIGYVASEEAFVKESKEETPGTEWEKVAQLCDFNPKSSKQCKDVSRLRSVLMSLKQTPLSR

Target	log2 fold change [1]	log2 fold change (filanesib)	log2 fold change (zotarolimus)	log2 fold change (idasanutlin)	log2 fold change (alisertib)	log2 fold change [2]	log2 fold change (gefitinib)	log2 fold change [3]	log2 fold change (lapatinib)	log2 fold change (pictilisib)
CHST10 (UniProt O43529)	-0.11	0.021	0.088	0.062	-0.014	-0.073	-0.071	0.088	0.058	0.027
C22orf39 (UniProt Q6P5X5)	0.02	-0.043	-0.014	0.119	-0.025	-0.344	0.058	-0.006	0.077	
CNOT2 (UniProt Q9NZN8)	-0.006	0.006	0.014	0.005	-0.01	0.021	0.017	-0.021	0.048	0.04
CCNT1 (UniProt O60563)	-0.05	0.13	0.044	0.109	-0.093	-0.371 (active)	0.021	-0.158	0.098	-0.049
CLCN3 isoform 2 (UniProt P51790)	0.057	-0.151	-0.031	-0.008	0.03	-0.064	-0.015	0.04	0.008	
CSNK1D (UniProt P48730)	0.045	0.153	-0.019	0.027	-0.016	-0.049	-0.006	-0.009	0.041	-0.053
CDK4 (UniProt P11802)	-0.111	0.09	-0.071	0.061	0.062	-0.049	0.017	-0.057	-0.031	
COX5B (UniProt P10606)	0.012	0.212	0.094	0.019	-0.103	0.004	0.011	0.015	-0.038	-0.04
CLUH (UniProt O75153)	-0.026	0.07	0.028	-0.074	-0.072	-0.022	-0.001	-0.152	0.006	
CLCN7 (UniProt P51798)	0.112	-0.294 (active)	0.008	-0.006	-0.084	-0.077	-0.144	0.023	-0.011	
CPQ (UniProt Q9Y646)	-0.014	-0.05	-0.058	-0.093	-0.054	0.01	0.038	0.047	-0.014	0.027
COA6 isoform 2 (UniProt Q5JTJ3)	0.02	-0.029	0.019	-0.052	0.002	-0.042	-0.003	0.022	-0.017	-0.006
CLTB (UniProt P09497)	0.263 (active)	-0.053	-0.006	-0.02	-0.106	0	0.017	0.028	-0.014	
CLASP2 isoform 3 (UniProt O75122)	0.021	0.068	0.033	-0.024	-0.021	0.055	-0.002	0.003	-0.009	
CLPP (UniProt Q16740)	-0.03	-0.017	0	-0.038	-0.091	0.011	0.01	0.021	-0.034	
CLINT1 isoform 3 (UniProt Q14677)	-0.159	0.155	-0.031	0	-0.105	0.074	0.148	-0.041	0.014	

Target	log2 fold change [1]	log2 fold change (filanesib)	log2 fold change (zotarolimus)	log2 fold change (idasanutlin)	log2 fold change (alisertib)	log2 fold change [2]	log2 fold change (gefitinib)	log2 fold change [3]	log2 fold change (lapatinib)	log2 fold change (pictilisib)
CLSPN (UniProt Q9HAW4)	-0.076	0.053	-0.034	0.107	0.004	-0.111	-0.019	-0.018	0.053	
CLCN3 (UniProt P51790)	-0.158	-0.12	-0.099	-0.095	-0.016	0.031	0.045	0.058	-0.06	
CDK5RAP3 isoform 4 (UniProt Q96JB5)	-0.008	-0.085	0.026	-0.091	-0.001	0.075	0.024	0.004	-0.034	-0.015
CCAR1 (UniProt Q8IX12)	0.018	-0.105	0.011	-0.041	-0.056	-0.02	0.027	0.014	0.003	-0.072
CASP3 (UniProt P42574)	0.004	-0.002	0.029	0.072	-0.103	0.025	0.002	-0.018	0.017	0.006
COX6B1 (UniProt P14854)	-0.08	0.003	0.012	0	0.007	0.045	0.036	0.019	-0.026	0.002
CDC42SE1 (UniProt Q9NRR8)	-0.011	-0.049	0	-0.093	0.003	0.036	-0.025	-0.168	-0.088	
CLPTM1L (UniProt Q96KA5)	-0.053	-0.114	-0.095	-0.141	-0.032	-0.08	-0.007	0.065	-0.02	
CLPX (UniProt O76031)	0.077	-0.07	-0.052	-0.007	-0.026	-0.017	0.019	0.021	0.014	
CAVIN1 (UniProt Q6NZI2)	-0.012	0.109	0	0.15	-0.098	-0.107	-0.1	-0.159	0.089	-0.094
CBX1 (UniProt P83916)	0.41 (active)	-0.016	0.008	0.038	-0.059	-0.086	0.021	0.003	0.037	-0.046
CLUH, A0A494C0R8	0.131	0.168	-0.065	0.027	0.007	-0.024	0.078	-0.227	-0.011	
CERT isoform 3 (UniProt Q9Y5P4)	-0.025	0.001	0.2	-0.145	-0.064	-0.201	0.157	-0.004	0.247	0.186
CDK16 isoform 2 (UniProt Q00536)	0.029	0.021	-0.028	-0.036	0.02	0.252	-0.086	0.037	0.002	
CHKA (UniProt P35790)	-0.021	0.02	-0.148	-0.009	-0.032	0.065	-0.016	0.004	-0.013	0.041
